Type in all cases: functional
Test [1] concerns Plasmodium falciparum. Nature of the test: GSK_TCMDC: Inhibition of Plasmodium falciparum 3D7 in whole red blood cells, using parasite LDH activity as an index of growth. Test compounds present at 2uM.
Test [2] deals with Plasmodium falciparum. Nature of the test: GSK_TCMDC: Inhibition of Plasmodium falciparum Dd2 in whole red blood cells, using parasite LDH activity as an index of growth. Test compounds present at 2uM.
The subject of another test is HepG2. Nature of the test: GSK_TCMDC: Percent inhibition of human HepG2 cell line. Test compounds present at 10uM.

Molecules are shown by their SMILES.

By Inhibition is commonly meant the percentage by which the read-out fell short of the control. The low end stands for a response near the control, the high end for a response far below the control. On to `N#CCCN1CCN(Cc2cccc(-c3ccc(-c4nc5ccccc5[nH]4)cc3)c2)CC1.O=C(O)C(F)(F)F`, for which the figures for the Inhibition in the test on Plasmodium falciparum [1], in the test on Plasmodium falciparum [2] and in the test with HepG2 were 93%, 20% and 18%, respectively.
With `O=C(NC1CCCCN(Cc2ccccc2O)C1)c1cccc(C(F)(F)F)c1.O=C(O)C(F)(F)F` (stereo not given), the Inhibition in the test with Plasmodium falciparum [1] worked out at 93%; in the test with Plasmodium falciparum [2] it was 64%; in the test on HepG2 it was 0%.
On to `Cl.N#Cc1ccc2c(c1)CCN(CCC1CCC(NC(=O)/C=C/c3c[nH]c4c(Br)cccc34)CC1)CC2` (stereo not given), for which the Inhibition in the test on Plasmodium falciparum [1] was 100%; with Plasmodium falciparum [2], 65%; in the test on HepG2, 32%.
As to `Cc1ccc(-c2nnc3c4ccccc4c(C)nn23)cc1S(=O)(=O)N1CCN(CCO)CC1`, the figures for the Inhibition with Plasmodium falciparum [1], with Plasmodium falciparum [2] and in the test on HepG2 were 85%, 62% and 16%, respectively.
`Cc1cc(N2CCCC2)nc(NC(=N)Nc2cccc(C(F)(F)F)c2)n1`: the Inhibition with Plasmodium falciparum [1] worked out at 100%; in the test with Plasmodium falciparum [2], 100%; in the test with HepG2 it was 33%.
Take `NC(=O)c1cccc(CNC(=O)NC[C@H]2CN(Cc3ccc(Cl)c(Cl)c3)CCO2)c1`: the Inhibition in the test on Plasmodium falciparum [1] stood at 98%; with Plasmodium falciparum [2], 65%; in the test with HepG2, 0%.
Regarding `Cc1c(Cl)cccc1S(=O)(=O)Nc1cccc(CCN2CCC(N3CCCCC3)CC2)c1`, the Inhibition in the test on Plasmodium falciparum [1] is on record as 100%; with Plasmodium falciparum [2], 82%; with HepG2 it was 38%.
As to `COc1cc2nc(SCC(C)C)n(CCCn3ccnc3)c(=N)c2cc1OC`, the Inhibition was 99% in the test on Plasmodium falciparum [1], 78% with Plasmodium falciparum [2] and 15% with HepG2.
Consider `COc1ccc(CNC2CCN(C)CC2)cc1-c1cccc(S(=O)(=O)NCc2ccccc2)c1.O=C(O)C(F)(F)F`, for which the Inhibition in the test on Plasmodium falciparum [1] was found to be 100%; with Plasmodium falciparum [2], 7%; in the test on HepG2 it was 43%.
As to `CN(C)c1ccc(-c2csc(C(=O)NC3CCN(CCC(C)(C)C)C3)c2)cc1.O=C(O)C(F)(F)F` (stereo not given), the Inhibition is listed as 95% with Plasmodium falciparum [1], 36% with Plasmodium falciparum [2] and 20% with HepG2.

The values above are taken from ChEMBL document CHEMBL1157539, “Thousands of chemical starting points for antimalarial lead identification” (Nature, 2010).
